# Rows were chosen to be rich in hits. Some 4.8% of all compounds tested hit in one or more screens of this group.
# Calb FLC: affects C. albicans growth with fluconazole. C. albicans CaCi-2 (fluconazole-resistant clinical isolate) + fluconazole, Alamar Blue growth, 48 h. growth inhibition, % (test concentration not listed). 300,000 compounds, 0.57% hits;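 active = growth inhibition above about 58% in most replicates, limit read from the data, passing the limit was not always enough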;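 also: all wells also contain fluconazole at 8 µg/ml as a sub-toxic cotreatment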
# Beta apoptosis: blocks beta cell apoptosis; INS-1E cytokine-induced death, ATP luminescence, 48 h; percent of positive-control rescue, neutral wells zero; protection from apoptosis, % (concentration not given with the values); 300,000 compounds, 0.8% hits; AID 435005;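 active = Every replicate reaches about 75%, or at least half do and their mean reaches it too, limit read from the data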;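 also: higher means more ATP so stronger rescue from cytokine killing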
# CSC inhib: cancer stem cell inhibition | inhibition, % at 7.5 µM | 300,000 compounds, 1.1% hits | cancer stem cell-like cells viability, luminescence | AID 2717; in the data active = inhibition above about 75%; tested in HMLE shEcad cells
# Mdm2-MdmX inh: disrupts the human Mdm2-MdmX interaction; SaOS-2 split-luciferase Mdm2/MdmX complementation, luminescence; 330,000 compounds, 3% hits; O15151+Q00987; AID 485346; inhibition, % at 8 µM;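 active = inhibition of at least 50% at 8 µM in the primary screen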
# Target sequence (O15151 whole entry, looked up): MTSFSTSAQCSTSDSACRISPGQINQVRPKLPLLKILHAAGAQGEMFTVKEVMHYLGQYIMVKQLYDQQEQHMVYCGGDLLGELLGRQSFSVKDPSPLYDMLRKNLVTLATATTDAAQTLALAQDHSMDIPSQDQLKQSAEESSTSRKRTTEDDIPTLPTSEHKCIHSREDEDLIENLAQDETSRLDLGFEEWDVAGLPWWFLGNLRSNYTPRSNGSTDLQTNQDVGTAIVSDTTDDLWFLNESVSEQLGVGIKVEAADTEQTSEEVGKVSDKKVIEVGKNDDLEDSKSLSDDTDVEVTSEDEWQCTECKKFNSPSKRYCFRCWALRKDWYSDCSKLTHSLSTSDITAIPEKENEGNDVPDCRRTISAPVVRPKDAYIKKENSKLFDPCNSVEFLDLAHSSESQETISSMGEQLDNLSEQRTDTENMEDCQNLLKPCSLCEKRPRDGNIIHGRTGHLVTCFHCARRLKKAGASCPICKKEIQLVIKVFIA
# Target sequence (Q00987 whole entry, looked up): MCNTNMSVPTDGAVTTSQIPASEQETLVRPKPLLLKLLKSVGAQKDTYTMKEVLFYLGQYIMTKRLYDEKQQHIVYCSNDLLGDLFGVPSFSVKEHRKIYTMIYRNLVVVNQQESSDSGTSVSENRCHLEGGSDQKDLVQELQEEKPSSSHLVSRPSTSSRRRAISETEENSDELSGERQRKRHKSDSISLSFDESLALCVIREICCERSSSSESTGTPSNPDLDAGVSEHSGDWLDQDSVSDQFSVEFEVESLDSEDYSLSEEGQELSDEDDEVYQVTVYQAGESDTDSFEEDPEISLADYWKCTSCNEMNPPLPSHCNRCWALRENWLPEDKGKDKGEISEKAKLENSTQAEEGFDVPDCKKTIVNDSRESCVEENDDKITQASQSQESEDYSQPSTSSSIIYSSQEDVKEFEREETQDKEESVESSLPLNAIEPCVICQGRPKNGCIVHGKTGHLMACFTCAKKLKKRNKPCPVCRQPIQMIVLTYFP
# MPTP inh: blocks calcium-induced mitochondrial swelling; isolated mouse mitochondria, Ca2+ swelling absorbance, 30 min; inhibition, % at 10 µM; 360,000 compounds, 1.4% hits;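 active = inhibition of 50% or more, scaled per plate between neutral and stimulator controls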
# Rh123 counter: mitochondrial membrane potential, counter-screen | shares compounds with MPTP inh | isolated mitochondria, Rhodamine 123 fluorescence | inhibition, % at 10 µM | 5,000 compounds, 78% hits | AID 624504; in the data active = inhibition above about 22%
# MPTP swell DR: MPTP inhibition, dose response swelling confirmation; 780 compounds, 58% hits; AID 651561; shares compounds with MPTP inh; IC50, µM; isolated mitochondria swelling, absorbance; in the data active = IC50 below about 20 µM
# MPTP cs DR: active in counter-screen for permeability transition pore inhibitors. shares compounds with MPTP inh. isolated mitochondria counterscreen, fluorescence read-out. IC50, µM. 780 compounds, 49% hits. AID 651564; in the data active = IC50 below about 80 µM
# Hits are given with their value; – = inactive; ? = inconclusive; · = no result given; + = active, no number.
SMILES,Calb FLC,Beta apoptosis,CSC inhib,Mdm2-MdmX inh,MPTP inh,Rh123 counter,others
CCN(CC(=O)Nc1ccccc1OC)C(=O)CC1CCCC1,·,–,–,–,–,·,
O=C(Nc1ccc(Cl)cc1)N(C1=NCCC1)c1ccc(OC(F)F)cc1,–,–,–,–,89.6,99.3,
COc1cc(C(C)=O)ccc1O,·,–,–,–,–,·,
COc1cccc(OCc2cc(C(=O)N3CCC(c4ccncc4)CC3)no2)c1,–,–,–,–,80.3,74.9,
Cc1nc(Nc2ccccc2)[nH]c(=O)c1CCC(C)C,–,–,–,–,57.1,58.4,
O=C(Nc1ccc(N2CCOCC2)cc1)Nc1ccc(Cl)c(Cl)c1,–,–,–,–,93.2,79.5,
CCOC(=O)[C@]12CCCC=C1N(Cc1ccc3c(c1)OCO3)C(=O)[C@H](CC(=O)NCCc1ccccc1OC)C2,·,·,·,·,–,·,
O=C1CCCCCC(=O)[C@H](O)C[C@H](c2ccccc2)O1,·,·,·,·,–,·,
Cc1ccc(C(C)C)c(OCCNCc2ccccc2)c1,–,–,–,–,56,–,MPTP swell DR=4.6;MPTP cs DR=15
CN(C)S(=O)(=O)c1cccc(-c2nn(-c3ccccc3)cc2/C=C(\C#N)c2nc3ccccc3[nH]2)c1,–,–,–,–,–,·,
O=C(NNC1=C(C(=O)C(F)(F)F)CCC1)c1ccccc1Cl,–,–,–,–,–,·,
COc1cc(CCN(C(=O)c2cccc(S(C)(=O)=O)c2)C(CCc2ccccc2)c2nc3ccccc3[nH]2)cc(OC)c1 (stereo not given),·,·,·,·,–,·,
CC1CCN(S(=O)(=O)c2nnc(NC(=O)c3cccc(Cl)c3)s2)CC1,–,–,–,–,83,79,
CC(=O)N(C)c1ccc(NC(=O)Nc2ccc(Cl)cc2)cc1,–,–,–,–,56,78,
O=S(=O)(c1ccc(NC(=S)NCCC(c2ccccc2)c2ccccc2)cc1)N1CCOCC1,–,–,–,–,97,80,
O=C1/C(=C\c2ccco2)SC(=S)N1Cc1ccccc1,–,–,–,–,–,·,
CCOc1ccc2nc(N3C(=O)/C(=C/c4ccccc4)NC3=S)sc2c1,92.1,–,·,–,84.0,–,
S=C(NCCC1=CCCCC1)Nc1ccc(Cl)cc1,?,–,–,–,91.3,90.3,
COc1ccc(C2=Nn3c(nnc3-c3ccccc3OC)SC2)cc1OC,–,–,–,·,–,·,
CCCCNC(=S)NCC(c1ccccc1)c1c[nH]c2ccccc12 (stereo not given),–,–,–,–,–,·,
Cc1cc(NC(=O)CCSc2ccccc2)ccc1Br,–,–,–,–,97,84,
CCC(C)[C@H]1CNC(=O)C(=O)N1CC1CCCCC1 (stereo not given in full),·,·,·,·,–,·,
CCOC1=C2[C@H](c3ccc(Cl)cc3)N(S(=O)(=O)c3ccc(C)cc3)C[C@H]2n2c(=O)n(-c3ccccc3)c(=O)n2C1,·,·,·,·,–,·,
O=C(N/N=C/c1cn(-c2ccccc2)nc1-c1cccs1)c1ccccc1F,–,–,–,–,–,·,
C[C@H](CO)N1C[C@H](C)[C@H](CN(C)Cc2cncnc2)Oc2cc(Br)ccc2S1(=O)=O,·,·,·,·,–,·,
SMILES,Calb FLC,Beta apoptosis,CSC inhib,Mdm2-MdmX inh,MPTP inh,Rh123 counter,others
C=CC(=O)Nc1cccc(N(C)c2ccnc(Nc3ccc(N4CCN(C)CC4)cc3)n2)c1,·,·,·,·,102,93,
O=C(Nc1nncs1)C12CC3CC(CC(Cl)(C3)C1)C2,–,–,–,·,–,·,
COc1ccc2sc(-c3ccc(N(C)C)cc3)c(C#CC(C)(C)O)c2c1,·,–,–,–,–,·,
FC(F)Oc1ccc(C2=Nn3c(nnc3-c3ccccc3Cl)SC2)cc1OCC1CC1,·,–,·,–,–,·,
CC1=C(C(=O)N2CCCCCC2)CC(CC(=O)NC(c2ccccc2)c2ccccc2)C(=O)N1CCC1=CCCCC1 (stereo not given),·,·,·,·,–,·,
CC(=O)c1ccc(OCc2cc(C(=O)N3CCC(c4ccncc4)CC3)no2)cc1,–,–,–,–,96.1,86.8,
CN(C)C(=O)c1cc2c(c(-c3cccc(C4=CCCCC4)c3)n1)[C@@H](CCO)N(S(=O)C(C)(C)C)C2 (stereo not given in full),·,·,·,·,–,·,
CCNC(=O)CC1C(=O)N(CC)C(=S)N1NC(=O)c1cccnc1 (stereo not given),–,–,–,–,–,·,
CCCCNC(=O)c1nc(-c2ccncc2)oc1-c1ccccc1,·,·,·,·,–,·,
O=C1CCCN2N=C(SCC(=O)Nc3cccc(C(F)(F)F)c3)SC2=N1,–,–,·,–,74,74,
CCN(CC)C(=O)C1=C(C)N(Cc2ccc(OC)cc2)C(=O)C(CC(=O)NCc2cccs2)C1 (stereo not given),·,·,·,·,–,·,
Cc1ccc(OCCn2c(Br)nc3c2c(=O)n(C)c(=O)n3C)cc1,–,–,–,–,82,60,
O=C(Nc1nc(-c2ccccn2)cs1)c1ccc(Br)s1,92.6,85.1,97.0,–,53.9,–,
O=C(COc1ccccc1)Nc1ccccc1N1CCCCC1,–,–,–,–,–,·,
Cc1ccc(-n2cc(CN3CCC(CO)(Cc4ccccc4)CC3)cn2)cc1,–,–,–,–,·,·,
Cc1cc(Oc2ccccc2)nc(SCC(=O)Nc2ccc(Cl)c(Cl)c2)n1,–,–,–,–,73.1,72.4,
O=C(Nc1ccc([N+](=O)[O-])cc1)Nc1ccc(OC(F)F)c(Cl)c1,·,132.0,103.1,·,97.9,47.0,
O=[N+]([O-])c1ccc(/C=C/c2nc3ccc([N+](=O)[O-])cc3[nH]2)cc1,–,–,–,·,98,64,
O=C(CCN1CCN(c2ccccc2F)CC1)c1ccc(Br)cc1,–,–,·,–,112.5,–,MPTP swell DR=–;MPTP cs DR=52.8
O=C(NCc1ccccc1)C(c1ccc(C(F)(F)F)cc1)n1c(=O)c(-c2cc3ccccc3[nH]2)nc2ccccc21 (stereo not given),·,·,·,·,–,·,
CCOC(=O)C1=CCN(S(=O)(=O)c2ccccc2C)C1c1ccc(Cl)cc1 (stereo not given),·,·,·,·,–,·,
CC(=C/c1ccccc1)/C=N/NC(=O)CSc1nc(C)cc(C)n1,–,–,·,–,62.0,32.5,
CCCCC1CC(CSC(=N)N)OC1=O (stereo not given),–,·,–,–,–,·,
CC(C)(C)c1ccc(OCCCn2ccnc2)cc1,–,–,–,–,+,–,MPTP swell DR=13.3;MPTP cs DR=27.2
CN1CCCN(C(c2ccccc2)c2ccc(Cl)cc2)CC1 (stereo not given),·,·,·,–,99,–,
NC1=NC[C@@H](Cc2ccc(O)cc2)N1CCCCC1CCCCC1,–,–,–,–,59.8,–,MPTP swell DR=9.62;MPTP cs DR=24.4
C#CCNC(=O)C[C@@H]1C[C@@]2(C(=O)OC)CCCCC=C2N(Cc2ccc(Cl)cc2Cl)C1=O,·,·,·,·,–,·,
O=C(NC(=S)Nc1nc(-c2ccccc2)cs1)c1cncc(Br)c1,–,·,·,–,74,75,
